ALDH1A1 inh – inhibitors of human aldehyde dehydrogenase 1A1 | P00352 | Purified ALDH1A1, NADH fluorescence, propionaldehyde substrate | Potency, µM (doses to about 75.3 µM), hits mostly inhibitors | hit rate 7.3% among 220,000 | AID 1030
Target sequence (P00352 whole entry, looked up): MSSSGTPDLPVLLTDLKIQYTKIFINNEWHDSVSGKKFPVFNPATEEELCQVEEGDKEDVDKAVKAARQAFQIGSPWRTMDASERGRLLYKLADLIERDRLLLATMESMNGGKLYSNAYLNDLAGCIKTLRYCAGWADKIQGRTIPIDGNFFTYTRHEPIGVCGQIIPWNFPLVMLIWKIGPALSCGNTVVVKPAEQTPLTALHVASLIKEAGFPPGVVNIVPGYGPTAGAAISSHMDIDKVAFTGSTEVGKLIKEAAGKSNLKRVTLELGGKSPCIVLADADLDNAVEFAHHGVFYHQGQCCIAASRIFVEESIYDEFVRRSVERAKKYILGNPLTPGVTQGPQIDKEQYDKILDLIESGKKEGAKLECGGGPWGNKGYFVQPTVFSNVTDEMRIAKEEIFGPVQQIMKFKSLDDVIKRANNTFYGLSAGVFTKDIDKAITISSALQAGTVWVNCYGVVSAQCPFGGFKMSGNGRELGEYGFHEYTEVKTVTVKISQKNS
PNC assembly inh – perinucleolar compartment assembly inhibition; PC3M PTB-GFP, PNC prevalence imaging, 16 h; active compounds read low; activity change (PNC), negative = inhibition, % at 10 µM; hit rate 3.1% among 140,000; AID 2417;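 active means readout at or below -70, meaning at least 70% loss of cells showing the perinucleolar compartment, a nuclear body marking cancer cells; inconclusive means readout between -30 and a set limit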
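Read-out is percentage of cells bearing a perinucleolar compartment, from automated 20x imaging of fixed, Hoechst-stained PC3M PTB-GFP cells. Cells were seeded 4 h, then exposed 16 h to compound (23 nl of library stock) in duplicate plates.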
HPGD inh – inhibitors of human 15-hydroxyprostaglandin dehydrogenase (HPGD); purified HPGD, NADH fluorescence kinetic, PGE2 substrate; P15428; hit rate 4.3% among 150,000; Potency, µM, usual class: inhibitors; AID 894
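20 nM HPGD preincubated 15 min at room temperature with compound in 50 mM Tris-HCl pH 8, 0.01% Tween 20. Started with 1 mM NAD+ and 30 uM prostaglandin E2; NADH fluorescence (360/450 nm) read 5 times over 30-s intervals, last minus first.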
Luc counter – blocks Kinase-Glo luciferase, a counter-screen artifact; Kinase-Glo luciferase, ATP luminescence, 8 min; AID 1379; hit rate 0.28% among 200,000; Potency, µM (doses to about 38.3 µM), actives largely listed as inhibitors; Q27757; active means well fitted inhibition curve with a large enough effect; inconclusive means small, poorly fitted or top-dose-only effect; further: nearly all actives have a fitted effect of over 60% in size
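Kinase-Glo luciferase light output from ATP and luciferin was measured with 10 uM ATP, within the enzyme's linear range. Buffer: 50 mM imidazole pH 7.2, 50 mM KCl, 7 mM MgCl2, 0.01% Tween 20, 0.05% BSA; luminescence read after 8 min at ambient temperature.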
Lamin A splicing – LMNA splicing modulation; HeLa LMNA splicing GFP/RFP minigene ratio, 48 h; Potency, µM (highest dose often 46.1 µM), usual class: inhibitors; hit rate 0.01% among 200,000; AID 1487; active means well fitted inhibition curve with a large enough effect in the signal ratio, with a control signal flat, not every such curve was filed as active; inconclusive means small, poorly fitted or top-dose-only effect, or effect the other way, or a change in a side signal; the % refers to the signal ratio
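S3 HeLa stable clones carrying a lamin A-EGFP splicing minigene plus DsRed2 were seeded at 600 cells/well in Opti-MEM with 2% FBS, pin-dosed and incubated 48 h at 37°C. Acumen cytometry (488 nm) gave the GFP/RFP total-intensity ratio.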
Numbers stand for hits; 0 = inactive; ? = inconclusive; - = not tested or not shown; ! = a repeat was not active; [ ] = another dose, or the depositor's remark. Hits are enriched below; roughly 10% of the tested compounds scored in any of these assays. Unless noted, the call rests on the fitted dose curve; in most records, active means well fitted inhibition curve with a large enough effect (not every such curve was filed as active); inconclusive means small, poorly fitted or top-dose-only effect, or another doubt; inactive means no such curve, though single readings can be large or run the other way.

SMILES	ALDH1A1 inh	PNC assembly inh	HPGD inh	Luc counter	Lamin A splicing
Cc1ccc(C(=O)OC[C@H]2O[C@H](Cl)C[C@@H]2OC(=O)c2ccc(C)cc2)cc1	0	-	0	0	-
Cc1ccc(-n2ncc(C(=O)NCc3ccco3)c2C2CCN(C(=O)OC(C)(C)C)CC2)cc1	-	-	-	-	0
CCOC(=O)c1ccc2c(c1)nc(SCC(=O)c1ccco1)n2CC	?	0	0	0	0
COc1ccc(/C=N/NC(=O)c2cc(-c3ccc(Cl)cc3)n[nH]2)cc1OC	?	-	?	0	-
CN(C)C(=O)c1ccc(-c2nc(NCc3cccnc3)c3ccccc3n2)cc1	0	-	16µM	0	0
O=C(c1ccco1)N1CCCN(Cc2nc(-c3ccc4c(c3)OCO4)no2)CC1	22µM	-	-	0	?
Cc1ccccc1-n1c(SC/C(O)=C(\C#N)c2nc3ccccc3[nH]2)nnc1-c1ccncc1	?	0	0	0	0
Cc1c(C(=O)O)oc2ccc(S(=O)(=O)NC3CCCCCCC3)cc12	?	-113	0	0	0
COc1ccc(-c2csc(/C(C#N)=C(\O)CSc3nccn3C)n2)cc1OC	8.91µM	0	25.1µM	0	0
COC1=NS(=O)(=O)c2ccccc21	0	?	0	0	0
Cc1nnc(N/N=C\c2ccc(-c3ccccc3[N+](=O)[O-])o2)n1N	20µM	0	0	0	0
CCN(CC)S(=O)(=O)c1ccc2c(c1)c(=O)c(C(=O)NCc1cccs1)cn2C	11.2µM	0	0	0	0
O=C(c1ccc(Cl)cc1)c1c[nH]c(C(=O)C(Cl)(Cl)Cl)c1	8.91µM	0	?	0	0
CCOc1ccc2[nH]c(=O)c(C(c3nnnn3CC3CCCO3)N3CCc4ccccc4C3)cc2c1 (centres undefined)	?	0	?	0	0
COc1ccc(C(=O)c2ccc(Cl)cc2)c2ccccc12	0	0	0	0	0
COc1ccccc1NCC(=O)Nc1cc(S(=O)(=O)N2CCOCC2)ccc1N1CCOCC1	0	-	-	0	-
CCOc1ccc(/C=N/Nc2ccccn2)cc1OC	0	-	-	0	-
C[C@@H](C(=O)NCc1ccccn1)[C@H]1C[C@]1(C)[C@H](NC(=O)OCc1ccccc1)c1ccccc1	32µM!	?	0	0	0
O=C(Nc1ccon1)c1cc2c(s1)CCCC2	0	0	28µM	0	0
CCOc1ccc(OCC)c(Nc2cc(C)nc3nc(C)nn23)c1	0	0	0.5µM	0	0
CCOCC(=O)Nc1ccc(S(=O)(=O)N2CCOCC2)cc1	10µM	0	0	0	0
CC1(C)CC(=O)C2=C(C1)OC(N)=C(C#N)C2c1ccc(OC(=O)N2CCOCC2)cc1 (centres undefined)	3.2µM	?	0	0	0
CCc1ccc2nc(N(Cc3cccnc3)C(=O)c3cccs3)sc2c1	-	-	-	-	0
COc1ccc(CCn2c(Br)nc3c2c(=O)[nH]c(=O)n3C)cc1	0	-82	13µM	0	0
COc1ccccc1N(CC(=O)Nc1ccc2c(c1)OCO2)S(=O)(=O)c1ccccc1	0	0	0	0	?
SMILES	ALDH1A1 inh	PNC assembly inh	HPGD inh	Luc counter	Lamin A splicing
C=CCN(CC=C)C(=S)NC(=O)c1ccc(-c2ccccc2)cc1	?	?	?	0	?
O=C(CN1CCN(c2ccc(O)cc2)CC1)Nc1cc([N+](=O)[O-])ccc1Cl	11µM	0	0	0	0
O=C(CSc1nnc(Cc2ccccc2)n1Cc1ccco1)NC1CCCC1	22µM	0	0	0	0
O=C1CC(c2ccccc2)c2c(n3ncnc3[nH]c2=O)N1 (centres undefined)	-	-	-	-	0
CN(Cc1ccccc1)C(=O)COC(=O)/C=C/c1ccco1	?	-	-	0	0[9.22 µM]
CCCn1c(SCC(=O)N2c3ccccc3CCc3ccccc32)nc2c1c(=O)n(C)c(=O)n2C	11µM	?	0	0	0
COCC(=O)N1CCC2(CCCN(Cc3ccccc3OC)C2)CC1	0	-	0	0	-
Cc1c(Br)c([N+](=O)[O-])nn1CCCC(=O)Nc1sc2c(c1C#N)CCC2	10µM	?	13µM	0	?
Cc1cccc(C(=O)O/N=C(\c2ccccc2)c2cccnc2)c1	16µM	0	0	0	0
O=C(CCCOc1ccc(Cl)cc1)N1CCCCC1	0	0	1.58µM	0	0
Cc1cc(C)c(C#N)c(SCC(=O)N2CCN(Cc3ccccc3)CC2)n1	20µM	0	0	0	0
CCOc1ccc(C2=NNC(c3cccs3)=Nc3ccc(OC)cc32)cc1OCC	0	-100	0	0	?
CCN(CC)c1nc2ccccc2nc1C(=O)Nc1cc(OC)c(OC)c(OC)c1	-	-	-	-	0
CCCc1cc(C(=O)Nc2sc(C(C)=O)c(C)c2C(=O)OCC)no1	25µM	0	?	0	0
O=C(CS(=O)(=O)c1cccc2nsnc12)N1CCN(c2ccccc2F)CC1	-	-	-	-	0
O=C(c1ccccc1)c1ccc(OCCCCN2CCCCC2)cc1	?	0	0	0	0
Cn1c(-c2ccc(F)cc2)cnc1NCc1ccccc1	?	?	0	0	0
CC(C)(C)N1C(=O)c2ccc(C(=O)NCc3ccco3)cc2C1=O	8.9µM	0	0	0	0
CCc1ccccc1N(C)C(=O)C1CCCN(c2ncnc3c2nc2n3CCCCC2)C1 (centres undefined)	-	-	-	-	0
NCC[C@H](O)C(=O)N[C@H]1C[C@@H](N)[C@@H](O[C@H]2O[C@@H](CN)[C@@H](O)[C@@H](O)[C@@H]2O)[C@@H](O)[C@@H]1O[C@H]1O[C@@H](CO)[C@@H](O)[C@@H](N)[C@@H]1O	0	-	0	0	?
CCCCCCCCN	?	-	0	-	-
Cc1cccc(N(C)S(=O)(=O)c2ccc3[nH]c(=O)c(=O)[nH]c3c2)c1	?	0	14µM	0	0
CC(NC(=O)CCCN1C(=O)c2ccccc2C1=O)c1ccc2c(c1)CCCC2 (centres undefined)	?	?	0	0	0
COc1cccc([C@@H]2Oc3ccc(OC)cc3C(=O)[C@H]2OC(=O)NS(=O)(=O)c2ccc(C)cc2)c1	0	-	0	0	-
CCOC(=O)C1=C(C)N=c2s/c(=C/c3ccco3)c(=O)n2C1c1cccc(OC)c1 (centres undefined)	3.55µM	0	14.1µM	0	0
SMILES	ALDH1A1 inh	PNC assembly inh	HPGD inh	Luc counter	Lamin A splicing
COCc1cc(C)nc(SCC[N+](C)(C)CC(=O)Nc2cccc(C(F)(F)F)c2)c1C#N	11µM	-	-	0	-
CCC1CCC(NC2CCCCNC2=O)CC1 (centres undefined)	0	-107	0	0	0
Cn1c(CC(=O)Nc2ccc(Cl)c(Cl)c2)nnc1SCC(=O)N1CCN(c2ccccc2)CC1	0	?	0	0	0
CCN1CCN(CCCNC(=O)c2csc3c2CCCCC3)CC1	0	0	0	0	0
CCC(C)(C)n1nnnc1CN1CCC(c2nc3ccc(C)cc3[nH]2)CC1	10µM	0	0	0	0
COc1cccc(N2CCN(c3ncnc4onc(-c5ccc(Cl)cc5)c34)CC2)c1	-	-	-	-	0
CCCn1c(SCC(=O)Nc2ccccc2-c2ccccc2)nnc1-c1ccoc1C	31.6µM	0	0	0	?
C=CCn1c(C)cc(C(=O)COc2ccc(S(=O)(=O)N3CCCC3)cc2[N+](=O)[O-])c1C	5µM	0	0	0	0
Cn1cccc1C(=O)N1CCC2(CC1)CCN(c1ncccn1)CC2	0	-	0	0	-
O=c1[nH]ncn1-c1cccc(C(F)(F)F)c1	0	-106.3	0	0	0
Cc1ccc(C(=O)N2CCN(c3ccc(NC(=S)NC(=O)c4cccs4)cc3)CC2)cc1	14µM	-	-	0	?
CC(C)(C)C1CCC2(CC1)CCN(CCCN1CCOCC1)CC2	0[13.5 µM]	-	0	0[7.66 µM]	-
